HSP90 refold inh: HSP90 refolding inhibition in rabbit reticulocyte lysate; inhibition, % at 5.6 µM; hit rate 0.91% among 290,000; AID 1789; luciferase refolding luminescence, 3 h;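 active = inhibition above the screen-wide mean plus 3 SD, computed separately per campaign, cut at about 16% in these data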;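 also: 0% = DMSO wells and 100% = 60 µM geldanamycin wells; inhibitors lower the luminescence because luciferase stays unfolded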
GAA850 FXN act: activators of GAA850 frataxin (FXN) promoter | HEK293 lucGAA850 FXN promoter luciferase reporter, 24 h; percent of 10 µM SAHA response | activation, % at 6 µM | hit rate 0.56% among 360,000;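 active = activation above the average of all compounds screened plus 3 SD, cutoff fixed separately per campaign, cut at about 7.5% in these data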;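 also: 0% = DMSO wells and 100% = 10 µM SAHA wells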
DAX1 inh: inhibitors of human orphan nuclear receptor DAX1 (NR0B1) | P51843 | AID 504766 | inhibition, % at 6.75 µM | hit rate 0.99% among 340,000 | HEK293 Gal4-DAX1 luciferase reporter, luminescence;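 active = inhibition above the mean over all tested compounds plus 3 SD, cut at about 4.2% in these data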;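 also: 0% = DAX1-transfected cells with DMSO and 100% = empty-vector control cells with DMSO; inhibition shows as a rise in luminescence from relieved DAX1 repression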
AHR activator: activates the human aryl hydrocarbon receptor | AHR-responsive luciferase reporter cells, luminescence | activation, % at 5 µM | hit rate 2.5% among 320,000 | AID 2796; in the data active = activation above about 47%;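 also: 0% = vehicle wells and 100% = reference agonist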
HSF-1 act: increases HSF-1 driven luciferase reporter signal | NIH3T3-HGL HSF-1 luciferase reporter, MG132, 8 h; 100% = twice DMSO control signal | activation, % at 9 µM | hit rate 1.7% among 300,000;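 active = mean replicate activation of at least 50% with a set share of replicates each reaching 50%; inconclusive = only one of those two conditions met; inactive = mean below 50% and too few replicates reaching it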;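 also: 0% = median of the neutral control wells and 100% = twice that signal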
HSF1 inh: HSF1 inhibition; NIH3T3-HGL HSE-luciferase, MG132-induced, luminescence 8 h; active compounds read low; activity change, negative = inhibition, % at 7.5 µM (by protocol); hit rate 0.77% among 300,000;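 active = more than half of replicate wells show activity change below -50%, luminescence cut by over half; inconclusive = some wells, but at most half, below -50%; inactive = no replicate well below -50%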;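 also: luciferase reports HSF-1 transcriptional activity via heat shock element; 0% = median of DMSO wells and -100% = zero luminescence signal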
HSP90 inh confirm: HSP90 inhibition, confirmation assay; rabbit reticulocyte lysate, luciferase refolding luminescence, 3 h; shares compounds with HSP90 refold inh; inhibition, % at 5.9 µM; hit rate 64% among 2,300; in the data active = inhibition above about 18%;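 also: 0% = vehicle wells and 100% = reference inhibitor wells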
luciferase ctr: counter-screen for HSP90 inhibitors: inhibitors of firefly luciferase. shares compounds with HSP90 refold inh. purified native firefly luciferase, luminescence. inhibition, % at 5.9 µM. hit rate 48% among 2,300. AID 1847;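 active = inhibition above the mean inhibition of all tested sample wells plus 3 SD, cut at about 10% in these data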;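 also: 0% = DMSO with luciferase and 100% = wells lacking luciferase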
Target sequence (P08659 whole entry, looked up): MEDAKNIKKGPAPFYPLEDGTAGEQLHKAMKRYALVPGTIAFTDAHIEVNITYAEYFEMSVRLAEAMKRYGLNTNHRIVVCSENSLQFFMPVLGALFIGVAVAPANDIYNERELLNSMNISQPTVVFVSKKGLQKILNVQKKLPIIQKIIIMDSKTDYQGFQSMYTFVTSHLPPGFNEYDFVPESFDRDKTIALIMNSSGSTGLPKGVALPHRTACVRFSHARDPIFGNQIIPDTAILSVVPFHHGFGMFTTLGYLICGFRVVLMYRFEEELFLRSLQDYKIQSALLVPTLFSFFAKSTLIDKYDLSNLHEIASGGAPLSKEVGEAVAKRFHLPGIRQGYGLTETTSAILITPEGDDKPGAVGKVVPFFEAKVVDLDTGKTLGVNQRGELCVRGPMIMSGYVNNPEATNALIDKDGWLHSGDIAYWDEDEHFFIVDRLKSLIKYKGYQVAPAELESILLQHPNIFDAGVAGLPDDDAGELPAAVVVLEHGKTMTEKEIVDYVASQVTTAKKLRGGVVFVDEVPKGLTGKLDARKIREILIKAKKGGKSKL
* = called active by the depositor; ? = inconclusive; nt = no result shown. Compounds with a hit are over-represented: about 5.9% of the library has one in this group of screens.

SMILES | HSP90 refold inh | GAA850 FXN act | DAX1 inh | AHR activator | HSF-1 act | HSF1 inh | HSP90 inh confirm | luciferase ctr
CCOc1ccc(/C=C2\CCc3ccccc3C2=O)cc1 | 35.4* | 0.5 | 2.0 | -1.5 | -39.5 | -31.6 | 44.1* | 73.3*
Cc1cc(C(=O)Cn2nnc3ccccc3c2=O)c(C)n1Cc1cccs1 | 34.5* | 3.8 | 1.6 | 4.7 | -3.9 | -2.5 | 52.7* | 45.0*
Cc1cnc(CN2CCc3c([nH]c4ccccc34)C2CC(C)C)[nH]1 (stereo not given) | 1.4 | -3.4 | 0.2 | 30.7 | -2.1 | -3.2 | nt | nt
O=[N+]([O-])c1ccc(N2CCN(c3ccc([N+](=O)[O-])cc3CO)CC2)c(CO)c1 | 18.5* | -3.0 | -2.9 | -0.6 | -4.1 | -3.5 | 5.2 | -4.4
Nc1ccc(-c2nc3ccc(N)cc3s2)cc1 | 54.0* | 0.2 | -0.9 | -5.7 | 7.2 | 4.1 | 69.2* | 60.6*
O=C(c1cccs1)N1C[C@@H](O)[C@H](n2cc(-c3ccc(F)cc3)nn2)C[C@@H]1c1ccc(Cl)cc1 | nt | -0.6 | 0.0 | nt | nt | nt | nt | nt
O=C(Nc1ccc2ccccc2c1)c1ccccc1O | 39.1* | -1.0 | -2.2 | 47.8* | 34.0 | 24.9 | 53.7* | 45.6*
Cc1ccc(C2(c3noc(CN4CCC(C(=O)N5CCOCC5)CC4)n3)CCCC2)cc1 | 5.6 | 2.8 | -0.1 | -0.6 | -2.5 | -3.0 | nt | nt
Cc1ccc(NC(=O)CCNC(=O)Cn2ccc3ccccc3c2=O)cc1F | 44.0* | -1.1 | 1.6 | 1.9 | 4.7 | 6.4 | 25.5* | 22.7*
COc1cccc(-c2cc(C(=O)N3CCOCC3)no2)c1 | 18.5* | 3.1 | 1.0 | 3.5 | 60.9* | 22.9 | 18.6* | -4.1
C/C(=N/NC(=O)CNS(=O)(=O)c1ccccc1)c1ccc(Br)cc1 | -5.5 | 0.3 | 0.2 | 2.4 | -5.6 | -5.2 | nt | nt
O=C(COc1ccc2ccccc2c1)Nc1nccs1 | 23.2* | 6.8 | -1.2 | 14.4 | ? | 31.2 | 54.2* | 49.1*
CC(C)(C)c1ccc(-c2noc(CCC(=O)Nc3cccnc3)n2)cc1 | 45.0* | -14.1 | -1.7 | -8.3 | -45.1 | -46.0 | 3.7 | -18.8
CCN(Cc1nc(-c2cccc(C)c2)no1)C(=O)c1ccco1 | 20.6* | 3.4 | -0.6 | 0.5 | 1.6 | 8.9 | -5.3 | -8.5
C=C(C)CNC(=S)Nc1cccc(N)n1 | 5.5 | 1.7 | -0.2 | nt | -0.7 | -2.0 | nt | nt
O=C(Cc1ccccc1Cl)NCCCn1ccnc1 | 1.8 | -0.9 | -0.1 | 6.2 | nt | nt | nt | nt
COc1ccc(CNC[C@@H](CCCCN(C)Cc2ccc(OC)cc2)N2C[C@H](c3ccccc3)N(CCc3ccc(Cl)c(Cl)c3)C(=O)C2=O)cc1 | 17.5* | -5.6 | 0.5 | 2.7 | -4.4 | 8.1 | 19.8* | -5.1
COc1ccc(C(=O)NCCn2ccc3ccccc32)cc1 | 60.0* | 0.3 | 2.0 | -5.0 | 38.7 | 29.3 | 22.1* | -12.0
CCN(CC)S(=O)(=O)c1ccc(C)c(NC(=O)CN(C)C)c1 | 48.8* | 1.6 | -1.9 | 4.3 | 9.8 | 3.4 | -3.5 | -4.5
Cc1oc2c(CN3CCCC(C)C3)c(O)ccc2c(=O)c1-c1ccccc1 (stereo not given) | -2.4 | -1.0 | -1.6 | 0.1 | -19.0 | 0.1 | nt | nt
CCCC(=NC(C)CC)C1=C(O)CC(c2ccccc2)CC1=O (stereo not given) | 24.2* | 0.5 | -0.2 | 0.9 | 37.8 | 4.1 | 6.1 | 5.4
CC12CCC(=O)N1C(C(=O)NNC(=O)c1ccccc1F)CS2 (stereo not given) | nt | -0.2 | 0.4 | -2.1 | nt | nt | nt | nt
Cc1ccc(S(=O)(=O)Nc2cccc3c2O[C@H](CN(C)C(=O)Nc2cccc4ccccc24)[C@H](C)CN([C@H](C)CO)C3=O)cc1 | nt | -5.6 | 0.8 | 9.2 | nt | nt | nt | nt
Cn1cc(/C=C/C(=O)c2ccccc2)c2ccccc21 | 19.9* | -0.3 | -0.7 | 44.9 | 62.2* | 22.6 | 35.8* | 44.9*
Cn1ccnc1SCC(=O)Nc1cccc2ccccc12 | -1.3 | -0.6 | 0.6 | 10.0 | 10.1 | -0.9 | nt | nt
SMILES | HSP90 refold inh | GAA850 FXN act | DAX1 inh | AHR activator | HSF-1 act | HSF1 inh | HSP90 inh confirm | luciferase ctr
COc1ccc(CCC(=O)OCC(=O)c2c(N)n(CC(C)C)c(=O)n(C)c2=O)cc1 | 17.6* | 1.8 | -0.6 | -1.3 | -13.4 | -8.4 | 6.4 | 2.5
O=C(/C=C/c1ccccc1O)c1ccccc1 | nt | 0.7 | 0.6 | nt | nt | nt | nt | nt
O=C(NC(=S)Nc1ccc2c(c1)OCCO2)c1ccco1 | 24.4* | 1.6 | 4.5* | 8.4 | 32.5 | 17.4 | 20.2* | 3.5
CC(=O)Nc1cc2c(=O)n(Cc3ccccc3)c(C)nc2cc1N1CCOCC1 | -0.5 | 2.3 | 0.6 | 23.2 | 3.8 | -3.1 | nt | nt
CC(=O)Nc1ccc(S(=O)(=O)NCCC(=O)OCc2csc(CC(=O)Nc3ccccc3C)n2)cc1 | nt | 1.4 | -0.6 | 2.6 | 11.0 | 7.1 | nt | nt
O=C(O)c1ccc(N/N=C2/CCCc3ccccc32)cc1 | 18.5* | 7.4 | 2.0 | 35.3 | 5.8 | -0.1 | 1.9 | -5.6
c1ccc(-c2nc(-c3nccc4ccccc34)oc2-c2ccccc2)cc1 | 23.3* | 6.9 | 5.0* | 22.1 | 31.0 | 5.5 | 27.6* | 35.2*
Cc1ccc(-c2nnc(SCC(=O)Nc3ccccc3F)o2)cc1 | 53.7* | -9.2 | -8.7 | -7.3 | -60.1 | -53.8* | 30.7* | 28.9*
Cc1cc(C)n2cc(CSc3nc4cc(Cl)ccc4o3)nc2n1 | -3.2 | 0.4 | -1.6 | -2.3 | 16.1 | 4.2 | nt | nt
Cc1ccc(CC(=O)N/N=C/c2ccc3c(c2)OCO3)cc1 | 20.4* | 3.6 | 0.9 | 25.5 | -11.4 | 3.3 | -4.7 | -13.9
Cc1ccc(-c2cc(C(=O)Nc3ccncc3)c3ccccc3n2)cc1 | nt | 0.4 | 0.3 | 12.3 | 27.4 | 21.0 | nt | nt
O=C(Nc1ccccc1)c1cccc(S(=O)(=O)NC2CCCC2)c1 | 1.6 | -0.5 | 0.2 | 10.7 | -6.0 | -4.7 | nt | nt
Cc1ccccc1-n1c(C)cc(/C=C(\C#N)C(=O)NCC2CCCO2)c1C (stereo not given) | 19.6* | -2.8 | 0.0 | -8.8 | -53.1 | -39.5 | 37.1* | 25.1*
O=C(O)C(=O)/C(=C\c1ccc(Cl)cc1)c1ccc2ccccc2n1 | 22.0* | 1.6 | 2.3 | 65.4* | 29.7 | 10.2 | -4.2 | -5.0
O=C(CSc1nnc(-c2cccnc2)o1)Nc1ccc(Br)cc1 | 18.2* | 2.2 | -1.8 | -2.3 | 23.7 | 20.6 | -5.4 | -5.8
O=C(NC(=S)NCc1cccnc1)c1ccccc1F | -0.4 | 1.3 | 4.1 | 20.3 | -8.1 | -4.7 | nt | nt
O=C(NC1CCCC1)C1CCCN(S(=O)(=O)c2cccc3cccnc23)C1 (stereo not given) | 1.7 | 2.5 | -2.1 | 1.7 | 24.4 | 3.2 | nt | nt
Fc1ccc(-c2nnc(NC3=NCCCCC3)o2)cc1 | 72.9* | -6.0 | -3.7 | -13.3 | -58.7 | -48.7 | 81.5* | 75.6*

High-throughput results (PubChem)
